The list is not random: actives were taken first. Their share in the collection is about 2.8%.
Pol eta inh: qHTS for Inhibitors of Polymerase Eta; actives 1.2% (n = 390,000); recombinant Pol eta, fluorescent DNA replication assay; Potency, µM (titrated, usually from 114 µM), inactives show at the highest dose activity change, negative = inhibition, usual class: inhibitors; further: potency means the concentration at half of the fitted maximal effect; on the % scale 0 is the no-effect control and ±100 the full control effect
Target sequence (Q9Y253 whole entry, looked up): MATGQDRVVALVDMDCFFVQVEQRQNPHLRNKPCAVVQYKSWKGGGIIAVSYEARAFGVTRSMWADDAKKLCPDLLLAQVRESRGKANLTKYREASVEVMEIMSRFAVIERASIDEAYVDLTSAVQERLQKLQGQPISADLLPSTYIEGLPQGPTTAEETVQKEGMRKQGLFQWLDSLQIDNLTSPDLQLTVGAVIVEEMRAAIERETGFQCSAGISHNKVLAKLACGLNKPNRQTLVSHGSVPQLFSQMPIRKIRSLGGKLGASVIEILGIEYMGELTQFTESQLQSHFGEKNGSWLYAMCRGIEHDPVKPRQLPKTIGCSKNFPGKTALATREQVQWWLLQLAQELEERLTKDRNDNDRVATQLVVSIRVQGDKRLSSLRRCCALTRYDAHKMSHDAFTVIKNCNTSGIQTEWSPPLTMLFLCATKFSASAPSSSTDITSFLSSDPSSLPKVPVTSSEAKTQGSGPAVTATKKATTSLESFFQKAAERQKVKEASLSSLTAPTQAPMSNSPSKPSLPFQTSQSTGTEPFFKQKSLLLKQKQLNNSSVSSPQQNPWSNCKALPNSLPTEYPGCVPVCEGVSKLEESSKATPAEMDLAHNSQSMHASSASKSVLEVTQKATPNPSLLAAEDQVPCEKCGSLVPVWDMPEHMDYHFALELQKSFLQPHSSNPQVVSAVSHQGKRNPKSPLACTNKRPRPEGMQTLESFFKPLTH
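Pol eta (10 nM) was preincubated with compounds for 15 min at room temperature, after which fluorescent replication substrate (50 nM final) was added to start the reaction. Fluorescence was read kinetically at 0 and 10 min.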
POLB inh: qHTS Assay for Inhibitors of DNA Polymerase Beta | Pol beta primer extension/strand displacement, fluorescence kinetic | Potency, µM (titrated, usually from 114 µM), for the others: at the highest dose activity change, negative = inhibition, usual class: inhibitors | actives 1.3% (n = 340,000) | AID 485314, 2010; further: potency means the concentration at half of the fitted maximal effect; on the % scale 0 is the no-effect control and ±100 the full control effect
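Human Pol beta at 10 nM; strand-displacement substrate 50 nM final. Compound exposure 15 min at room temperature before start, reaction 10 min at room temperature.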
Pol kappa inh: qHTS for Inhibitors of Polymerase Kappa. DNA polymerase kappa (Homo sapiens), Q9UBT6. purified Pol kappa, fluorescent DNA synthesis assay, 10 min. Potency, µM (titrated, usually from 107 µM), without a hit: top-dose activity, negative = inhibition, most hits filed as inhibitors. actives 0.53% (n = 400,000); further: potency means the concentration at half of the fitted maximal effect; on the % scale 0 is the no-effect control and ±100 the full control effect
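10 nM Pol kappa was preincubated with compounds for 15 min at room temperature. Reaction started with 50 nM (final) substrate. Fluorescence read kinetically at 0 and 10 min.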
PI5P4K alpha inh: qHTS for Inhibitors of phosphatidylinositol 5-phosphate 4-kinase (PI5P4K); Phosphatidylinositol 5-phosphate 4-kinase type-2 alpha (Homo sapiens), P48426; PI5P4Kalpha enzyme, ADP-Glo luminescence, 60 min; active compounds read low; max response, %; actives 1.2% (n = 330,000); AID 652105, 2013; active means max response of -50% or lower; inconclusive means between -30% and -50%; inactive means -30% or higher; further: value at the top dose of about 77 µM; on the % scale 0 is the no-effect control and ±100 the full control effect
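Enzyme plus substrate dispensed, test compounds pinned in, then ATP (5 microM final) added. After 60 min at RT, ADP-Glo reagent 1 for 45 min and reagent 2 for 30 min preceded luminescence imaging.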
FEN1 inh: qHTS Assay for the Inhibitors of Human Flap endonuclease 1 (FEN1); P39748; Recombinant FEN1 flap cleavage, fluorescence, 15 min; Potency, µM (highest dose often 114 µM), for inactives: top-dose activity change, negative = inhibition, hits mostly inhibitors; actives 0.35% (n = 390,000); AID 588795, 2011; further: potency means the concentration at half of the fitted maximal effect; on the % scale 0 is the no-effect control and ±100 the full control effect; nearly all actives have a fitted effect of over 65% in size
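Read-out was taken twice, immediately and after 15 min, following addition of 50 nM substrate to 10 nM FEN1 that had sat with test compound for 15 min at room temperature. Curves came from a four-parameter Hill model.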
POLI inh: qHTS for Inhibitors of Polymerase Iota | actives 1% (n = 390,000) | Potency, µM (titrated, usually from 115 µM), for inactives: top-dose activity, negative = inhibition, actives largely listed as inhibitors | Pol iota fluorescent replication assay, 10 min | AID 588590, 2011 | DNA polymerase iota (Homo sapiens), Q9UNA4; further: potency means the concentration at half of the fitted maximal effect
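Fluorescent replication assay read twice, at 0 min and 10 min after adding 50 nM (final) substrate. Enzyme (10 nM) and compounds were first incubated 15 min at room temperature; enzyme-free buffer wells were negative controls.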
TbPGK inh: qHTS for inhibitors of Phosphogylcerate Kinase: Hit Validation Screen | actives 79% (n = 500) | AID 686980, 2013 | shares compounds with Pol kappa inh | TbPGK coupled GAPDH assay, Kinase-Glo luminescence | Potency, µM (series often up to 57.5 µM), for the others: at the highest dose activity change, negative = inhibition, most hits filed as inhibitors; further: potency means the concentration at half of the fitted maximal effect; on the % scale 0 is the no-effect control and ±100 the full control effect; nearly all actives have a fitted effect of over 65% in size
POLI cherry-pick: qHTS for Inhibitors of Polymerase Iota: Confirmatory Assay for Cherry-picked Compounds. Pol iota primer extension, TAMRA/BHQ fluorescence. AID 720496, 2013. actives 77% (n = 1,500). shares compounds with Pol kappa inh. Potency, µM, actives largely listed as inhibitors; further: potency means the concentration at half of the fitted maximal effect
Numbers without * were called inactive; u = inconclusive; x = not tested or not shown; ! = a repeat was not active; [ ] = another dose, or the depositor's remark. Unless noted, the call rests on the fitted dose curve; in most records, active means well fitted curve in the direction sought with a large enough effect; inconclusive means small, poorly fitted or top-dose-only effect, or another doubt; inactive means no such curve, though single readings can be large; an effect the other way counts as inactive or inconclusive.

SMILES	Pol eta inh	POLB inh	Pol kappa inh	PI5P4K alpha inh	FEN1 inh	POLI inh	TbPGK inh	others
COc1ccc(C(=O)O/N=C(\C)c2ccccc2)cc1	-1%	14%	-11%	u	-8%	-6%	8.2µM*
COc1ccc(-n2cccc2/C=C2\C(=N)N3N=C(c4ccco4)SC3=NC2=O)cc1	8.9µM*	5.6µM*	22µM*	-53*	u	u	3.7µM*
CC1=CC2=NC(=O)/C(=C\c3ccc(-c4cccc(Cl)c4)o3)C(=N)N2O1	5.6µM*	u	-10%	-5	3%	u	x	POLI cherry-pick=u
CC1=NN(c2ccccc2)C(=O)/C1=C\c1cc(C)n(-c2ccccc2)c1C	-25%	-20%	-2%	9	0%	13%	x
CN(C)Cc1ccccc1-c1cc(N(C)C)ncn1	x	x	-5%[60.1 µM]	x	x	x	x
CCOC(=O)NC(=O)C(/C=N/c1sccc1C(=O)OC)=C(\C)O	-6%	-16%	-11%	0	1%	-19%	x
Cc1nc(NC(=O)c2ccccc2)sc1-c1csc(NCc2ccco2)n1	-5%	-8%	-8%	x	3%	16%	x
CCOC(=O)c1cc(-c2ccc(OC)cc2)nn1-c1ccccc1C(=O)O	-3%	3.2µM*	-13%	-18	17%	-27%	u
O=C(O)c1cc(N2C(=O)C=CC2=O)cc(N2C(=O)C=CC2=O)c1	2.2µM*	x	2.2µM*	-78*	10µM*	1.1µM*	u
Cc1ccccc1NC(=O)Cn1nnc(C(=O)NCc2ccco2)c1N	1%	4%	4%	-10	-12%	-10%	x
O=C(O)c1ccc(-n2cccc2/C=C2\SC(=O)N(Cc3ccc(Cl)c(Cl)c3)C2=O)cc1	x	x	x	x	x	x	x	POLI cherry-pick=67*
C=CCN1C=C2C(=O)C(C)(OC(=O)c3cnc4ccccc4n3)C(=O)C=C2C=C1/C=C/COC (stereo unspecified)	25µM*	x	u	-2	-17%	u	x	POLI cherry-pick=u
C[C@@](N)(Cc1ccc(O)cc1)C(=O)O	x	x	-8%[60.1 µM]	x	x	x	x
COC(=O)C[C@H]1CC[C@H](NC(=O)c2cccc(F)c2)[C@@H](CO)O1	x	x	x	6	x	x	x
CCOc1ccc(N(CC(=O)NC(C)(C)C)C(=O)CCC(=O)Nc2nccs2)cc1	-12%	94%	0%	7	26%	57%	x
N/C(=N\OC(=O)c1ccccc1)c1ccccn1	-19%	21%	-1%	u	0%	9%	10µM*
Cc1cc(C)c(S(=O)(=O)N2CCN(S(=O)(=O)N3CCOCC3)CC2)c(C)c1	-16%	-10%	0%	-7	1%	127%	x
Cc1ccccc1C(=O)Nc1ccc2c(C#N)c3nc4ccccc4nc3n2c1	10µM*	u	-27%	u	u	40%	x	POLI cherry-pick=u
COc1ccccc1/C=N/NC(=O)c1ccc(NC(=O)c2cccc([N+](=O)[O-])c2)cc1	x	3%	x	x	x	x	x
OC[C@@H]1OC(O)[C@H](O)[C@H](O)[C@H]1O (stereo partly specified)	x	x	6%[60.1 µM]	x	x	x	x
COc1ccc(-c2cc3nc(C)n(N)c(=O)c3s2)cc1	-6%	-9%	-12%	-53*	-15%	10%	4.1µM*
COc1ccc(CNS(=O)(=O)CCNC(=O)c2ccc(OC)cc2)cc1	-8%	x	-3%	8	-4%	39%	x
COc1cc([N+](=O)[O-])ccc1NC(=O)COC(=O)c1ccc(NC(N)=O)cc1	u	u	-8%	2	u	-18%	x	POLI cherry-pick=42*
O=C(NCCc1ccccc1)c1ccc(CSc2nc3ccncc3n2Cc2ccccc2)cc1	-15%	9%	1%	x	-16%	30%	x
O=c1[nH]nc(-c2ccc(OCc3ccc(Cl)cc3Cl)cc2)o1	2%	2%	-11%	-2	-12%	9%	x
SMILES	Pol eta inh	POLB inh	Pol kappa inh	PI5P4K alpha inh	FEN1 inh	POLI inh	TbPGK inh	others
COc1ccccc1NC(=O)c1cc2ccccc2o/c1=N\O	u	20µM*	-39%	-2	-5%	79µM*	x	POLI cherry-pick=u
Cc1cccc(-n2nc(C)c3c(C(=O)O)cc(-c4cccs4)nc32)c1	-9%	-11%	-6%	19	-12%	98%	x
CCCNC(=O)c1nc(C)n(-c2cc(Cl)ccc2Cl)n1	-22%	5%	-1%	-2	14%	36%	x
CCN(CC)C(=O)c1[nH]cnc1C(=O)Nc1ccc(Cl)cc1	-12%	x	1%	7	-13%	14%	x
CN(C)c1ccc(/C=C/c2ccc3c4ccccc4ccc3[n+]2-c2ccccc2)cc1	22µM*	11µM*	45µM*!	-87*	8.9µM*	20µM*	29µM*
O=C(O)Cc1cccc(=O)c(O)c1C(=O)O	4µM*	x	u	-18	u	22µM*	5.2µM*
Clc1ccccc1Nc1nc2ccccc2o1	-5%	x	-13%	-4	2%	9%	x
Cc1ccc2nc3sc(C(=O)Nc4ccc(F)cc4)cc3cc2c1	-11%	2.5µM*	-2%[60.1 µM]	x	-13%	u	x	POLI cherry-pick=75*
Cc1ccc(Cl)cc1N1CCN(S(=O)(=O)c2ccc3c(c2)CC(=O)N3C)CC1	-23%	35%	-5%	-6	15%	14%	x
COc1ccc(/C=C2\SC(=S)N(CCC(=O)Nc3ccccc3C(=O)O)C2=O)cc1	-3%	8%	-7%	-8	-21%	u	x
CCc1ccc(NC(=O)Cn2nnc(C(=O)NCCc3ccccc3)c2N)cc1	-19%	-1%	-11%	x	15%	-11%	x
Cc1ccc2nc3sc(C(=O)Nc4ccncc4)cc3cc2c1	x	x	x	x	x	x	x	POLI cherry-pick=u
